Experiment [1] has as its target Retinoic acid receptor RXR-alpha (Homo sapiens) (UniProt P19793). Kind of experiment: ATG_RXRa_TRANS: Attagene TRANS-FACTORIAL HepG2 Assay for human Retinoid X Receptor alpha (RXRa) (AID 2283012; active = hit-call score of the fitted dose curve at least 0.9, where 1 is the maximum). A digest of the protocol:
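Chimeric NR-GAL4 trans-activation in HepG2, 24 h treatment; reporter transcripts quantified by fluorescence on capillary electrophoresis, analysed for upward change from DMSO.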

Experiment [2] addresses human Retinoid X Receptor beta (RXRb), RXRB (gene 6257) (UniProt P28702). Kind of experiment: ATG_RXRb_TRANS: Attagene TRANS-FACTORIAL HepG2 Assay for human Retinoid X Receptor beta (RXRb) (AID 2283013; active = hit-call score of the fitted dose curve at least 0.9, where 1 is the maximum). A digest of the protocol: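 After a 24 h incubation with test chemical, transfected HepG2 cells carrying NR-Gal4 fusions and GAL4-UAS reporter transcription units yield RNA whose reporter cDNA is FAM-labelled, HpaI-cut and sized by capillary electrophoresis; increases over DMSO are scored.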

In experiment [3] the target is human Thyroid Receptor alpha (THRa1), THRA (gene 7067) (UniProt P10827). In words: ATG_THRa1_TRANS: Attagene TRANS-FACTORIAL HepG2 Assay for human Thyroid Receptor alpha (THRa1) (AID 2283014; active = hit-call score of the fitted dose curve at least 0.9, where 1 is the maximum). In short, it runs like this:
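Reporter transcript induction, read by capillary electrophoresis of 6-FAM-labelled RT-PCR products, reflects activity of a transfected THRa1-Gal4 fusion in HepG2 liver cells. Cells were dosed for 24 h; activity was fitted in the positive direction against DMSO.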

Experiment [4] addresses human Vitamin D Receptor (VDR), VDR (gene 7421) (UniProt P11473). Kind of experiment: ATG_VDR_TRANS: Attagene TRANS-FACTORIAL HepG2 Assay for human Vitamin D Receptor (VDR) (AID 2283022; active = hit-call score of the fitted dose curve at least 0.9, where 1 is the maximum). In short, it runs like this: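 Steps: transfect HepG2 with GAL4-UAS-driven reporter constructs; dose compounds 24 h; isolate RNA, reverse-transcribe, PCR-amplify with 6-FAM-labelled primer extension and HpaI digestion; quantify fragments by capillary electrophoresis relative to DMSO.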

Read-out in experiment [5]: E-selectin (Homo sapiens) (UniProt P16581)
Kind of experiment: BSK_3C_Eselectin: BioMAP Diversity Plus: 3C Assay for Eselectin Biomarker Activity (AID 2283015).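 As to outcome: cell surface E-selectin protein quantified by ELISA 24 h after dosing.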 The note with it: primary human endothelial cells (HUVEC); actives raise or lower the signal. In short, it runs like this: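 ELISA read-out of E-selectin on endothelial monolayers after 24 h chemical treatment. Human umbilical vein primary cells served as the system, with DMSO defining baseline activity for bidirectional fitting.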

Read-out in experiment [6]: Interleukin-1 alpha (IL1a), IL1A (gene 3552)
Kind of experiment: BSK_BE3C_IL1a: BioMAP Diversity Plus: BE3C Assay for Interleukin-1 alpha (IL1a) Biomarker Activity (AID 2283016). The conditions noted are these: primary human bronchial epithelial cells; actives raise or lower the signal. In short, it runs like this: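 Measured in human lung primary bronchial epithelial cells: IL-1a by ELISA at 24 h after dosing, with bidirectional fitting against DMSO.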

Read-out in experiment [7]: Monocyte Chemoattractant Protein-1 (MCP1), CCL2 (gene 6347)
Kind of experiment: BSK_3C_MCP1: BioMAP Diversity Plus: 3C Assay for Monocyte Chemoattractant Protein-1 (MCP1) Biomarker Activity (AID 2283017). The conditions noted are these: primary human endothelial cells (HUVEC); actives raise or lower the signal. In short, it runs like this: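 ELISA read-out of MCP-1 from human umbilical vein endothelial cell cultures harvested 24 h post-dosing. Gain or loss of signal was fitted relative to DMSO.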

Read-out in experiment [8]: Monocyte Chemoattractant Protein-1 (MCP1), CCL2 (gene 6347)
In words: BSK_4H_MCP1: BioMAP Diversity Plus: 4H Assay for Monocyte Chemoattractant Protein-1 (MCP1) Biomarker Activity (AID 2283018). The conditions noted are these: primary human endothelial cells (HUVEC); actives raise or lower the signal. A digest of the protocol: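 Primary human umbilical vein endothelium is exposed to chemical for 24 h before MCP-1 is assayed by ELISA. Concentration-response fitted bidirectionally relative to DMSO.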

Read-out in experiment [9]: Human Leukocyte Antigen - DR isotype (HLADR), HLA-DRA (gene 3122)
Kind of experiment: BSK_3C_HLADR: BioMAP Diversity Plus: 3C Assay for Human Leukocyte Antigen - DR isotype (HLADR) Biomarker Activity (AID 2283019).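 As to outcome: ELISA of cell-surface HLA-DR on HUVEC 24 h after dosing.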 The note with it: primary human endothelial cells (HUVEC); actives raise or lower the signal. A digest of the protocol:
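ELISA readout of surface HLA-DR on human umbilical vein endothelium, taken 24 h after chemical treatment. Gain- and loss-of-signal were both fitted relative to DMSO.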

Read-out in experiment [10]: Interleukin-8 (IL8), CXCL8 (gene 3576)
Kind of experiment: BSK_3C_IL8: BioMAP Diversity Plus: 3C Assay for Interleukin-8 (IL8) Biomarker Activity (AID 2283020). The note with it: primary human endothelial cells (HUVEC); actives raise or lower the signal. In short, it runs like this: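 Using DMSO-treated wells as the baseline, bidirectional curve fitting was applied to ELISA-measured IL-8 from human umbilical vein endothelial cultures sampled 24 h after compound addition.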

Read-out in experiment [11]: Monokine induced gamma interferon (MIG), CXCL9 (gene 4283)
Kind of experiment: BSK_3C_MIG: BioMAP Diversity Plus: 3C Assay for Monokine induced gamma interferon (MIG) Biomarker Activity (AID 2283021). The conditions noted are these: primary human endothelial cells (HUVEC); actives raise or lower the signal. In short, it runs like this:
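ELISA-measured MIG in dosed HUVEC 3C cultures at 24 h, analysed by bidirectional fitting with DMSO defining baseline activity.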

Experiment [12] can be described thus: BSK_3C_SRB: Viability Assessment in the BioMAP Diversity Plus: 3C Assay (AID 2283023).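 Also: fitted both ways against DMSO so a hit may be signal rise or drop.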 The note with it: primary human endothelial cells (HUVEC). A digest of the protocol:
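Absorbance at 560 nm of sulforhodamine B-stained (0.1%) total protein served as a cytotoxicity readout in human umbilical vein endothelial cells, 24 h after chemical treatment. Signal was fitted bidirectionally relative to DMSO.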

Read-out in experiment [13]: Matrix Metallopeptidase 1 (MMP1), MMP1 (gene 4312)
In words: BSK_BE3C_MMP1: BioMAP Diversity Plus: BE3C Assay for Matrix Metallopeptidase 1 (MMP1) Biomarker Activity (AID 2283024). The note with it: primary human bronchial epithelial cells; actives raise or lower the signal. A digest of the protocol: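 In this multiplexed primary-cell system, human bronchial epithelium received chemicals for 24 h before an ELISA for MMP1. Values reflect bidirectional fits normalised to the DMSO baseline.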

Read-out in experiment [14]: Pselectin, SELP (gene 6403)
Kind of experiment: BSK_4H_Pselectin: BioMAP Diversity Plus: 4H Assay for Pselectin Biomarker Activity (AID 2283026). The note with it: primary human endothelial cells (HUVEC); actives raise or lower the signal. A digest of the protocol:
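Bidirectional fits against DMSO gave the endpoint. Cells: primary human umbilical vein endothelium, chemical-treated for 24 h before ELISA detection of P-selectin.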

A short description of experiment [15]: BSK_4H_SRB: Viability Assessment in the BioMAP Diversity Plus: 4H Assay (AID 2283027).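 Also: cells exposed to compound for 24 h before staining.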 The note with it: primary human endothelial cells (HUVEC). A digest of the protocol: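 Cytotoxicity read-out in primary human endothelial cells: after 24 h compound exposure, cells were TCA-fixed (10%), stained with 0.1% SRB and absorbance taken at 560 nm. Values fitted in both directions relative to DMSO.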

A short description of experiment [16]: BSK_BE3C_SRB: Viability Assessment in the BioMAP Diversity Plus: BE3C Assay (AID 2283028). The note with it: primary human bronchial epithelial cells. In short, it runs like this: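 Cells (human bronchial epithelial, primary) are treated with chemicals, and after 24 h the parallel cultures are fixed in 10% TCA. These are then stained with 0.1% SRB and read at 560 nm. Gain or loss of signal is fitted relative to DMSO.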

Read-out in experiment [17]: Thrombomodulin, THBD (gene 7056)
In words: BSK_3C_Thrombomodulin: BioMAP Diversity Plus: 3C Assay for Thrombomodulin Biomarker Activity (AID 2283029). The conditions noted are these: primary human endothelial cells (HUVEC); actives raise or lower the signal. A digest of the protocol: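 In a multiplexed primary-cell system, human umbilical vein endothelium received chemical and was assayed 24 h later for thrombomodulin by ELISA. Parallel cultures were SRB-stained (0.1% SRB after 10% TCA fixation, read at 560 nm) to flag cytotoxicity.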

Read-out in experiment [18]: Urokinase-type plasminogen activator receptor (uPAR), PLAUR (gene 5329)
In words: BSK_4H_uPAR: BioMAP Diversity Plus: 4H Assay for Urokinase-type plasminogen activator receptor (uPAR) Biomarker Activity (AID 2283030). The conditions noted are these: primary human endothelial cells (HUVEC); actives raise or lower the signal. A digest of the protocol:
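Cell-surface uPAR ELISA signal, measured 24 h after dosing human umbilical vein endothelial cells, was analyzed with bidirectional fitting relative to DMSO. Parallel SRB staining of total protein tracked overt cytotoxicity.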

Read-out in experiment [19]: Vascular endothelial growth factor receptor 2 (Homo sapiens) (UniProt P35968)
In words: BSK_4H_VEGFRII: BioMAP Diversity Plus: 4H Assay for Vascular endothelial growth factor receptor 2 (VEGFR2) Biomarker Activity (AID 2283031). The note with it: primary human endothelial cells (HUVEC); actives raise or lower the signal. In short, it runs like this:
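ELISA read-out of VEGFRII in primary human umbilical vein endothelium, taken 24 h after chemical treatment. Responses are expressed relative to DMSO, with bidirectional fitting.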

A short description of experiment [20]: BSK_3C_Vis: BioMAP Diversity Plus: 3C Assay for Morphology Visualization (AID 2283025).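 Also: light microscopy image of cell morphology used as background control; fitted both ways so gain or loss versus DMSO counts.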 The note with it: primary human endothelial cells (HUVEC). In short, it runs like this:
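Light-microscopy morphology readout, 24 h exposure, human primary umbilical vein endothelium; analysed relative to DMSO with bidirectional fitting.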

Results filed as inconclusive are left out. Active and inactive are the calls of the source. The calls were made as follows, unless noted: active = hit-call score of the fitted dose curve at least 0.9, where 1 is the maximum; inactive = score below 0.9.

Results on 8 compounds are retold here after PubChem BioAssay (EPA / NIEHS).

One may read the AC50 as the concentration giving half of the maximal activity seen.

human Vitamin D Receptor (VDR), VDR (gene 7421), sequence (P11473 whole entry, looked up, the tested form may be a part): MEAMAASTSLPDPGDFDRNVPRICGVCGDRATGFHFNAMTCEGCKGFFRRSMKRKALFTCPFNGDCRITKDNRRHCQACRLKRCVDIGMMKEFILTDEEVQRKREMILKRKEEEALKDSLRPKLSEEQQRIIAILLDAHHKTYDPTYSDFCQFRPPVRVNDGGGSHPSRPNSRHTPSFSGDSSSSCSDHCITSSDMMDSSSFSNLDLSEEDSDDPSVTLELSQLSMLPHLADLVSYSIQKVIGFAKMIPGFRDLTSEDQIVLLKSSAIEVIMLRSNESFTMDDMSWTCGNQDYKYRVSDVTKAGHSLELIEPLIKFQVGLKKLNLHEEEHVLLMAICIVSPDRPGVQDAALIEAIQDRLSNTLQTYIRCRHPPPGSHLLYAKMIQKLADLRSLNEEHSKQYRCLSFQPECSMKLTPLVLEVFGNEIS
human Retinoid X Receptor beta (RXRb), RXRB (gene 6257), sequence (P28702 whole entry, looked up, the tested form may be a part): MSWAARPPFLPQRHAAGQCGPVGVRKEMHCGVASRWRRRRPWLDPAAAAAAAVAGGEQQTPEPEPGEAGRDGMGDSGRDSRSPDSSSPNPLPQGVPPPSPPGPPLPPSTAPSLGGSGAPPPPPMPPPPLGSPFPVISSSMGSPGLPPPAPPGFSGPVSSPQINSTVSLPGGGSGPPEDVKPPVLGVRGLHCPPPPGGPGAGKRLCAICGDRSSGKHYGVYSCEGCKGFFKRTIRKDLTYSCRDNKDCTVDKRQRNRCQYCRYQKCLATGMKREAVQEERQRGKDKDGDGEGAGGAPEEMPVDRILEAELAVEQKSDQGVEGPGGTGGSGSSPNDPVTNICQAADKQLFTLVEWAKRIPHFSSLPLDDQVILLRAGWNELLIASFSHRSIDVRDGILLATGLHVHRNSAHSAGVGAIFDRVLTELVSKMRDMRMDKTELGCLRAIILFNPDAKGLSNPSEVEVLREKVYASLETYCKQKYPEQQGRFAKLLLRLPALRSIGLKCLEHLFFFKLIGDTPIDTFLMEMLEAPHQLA
E-selectin (Homo sapiens), sequence (P16581 whole entry, looked up): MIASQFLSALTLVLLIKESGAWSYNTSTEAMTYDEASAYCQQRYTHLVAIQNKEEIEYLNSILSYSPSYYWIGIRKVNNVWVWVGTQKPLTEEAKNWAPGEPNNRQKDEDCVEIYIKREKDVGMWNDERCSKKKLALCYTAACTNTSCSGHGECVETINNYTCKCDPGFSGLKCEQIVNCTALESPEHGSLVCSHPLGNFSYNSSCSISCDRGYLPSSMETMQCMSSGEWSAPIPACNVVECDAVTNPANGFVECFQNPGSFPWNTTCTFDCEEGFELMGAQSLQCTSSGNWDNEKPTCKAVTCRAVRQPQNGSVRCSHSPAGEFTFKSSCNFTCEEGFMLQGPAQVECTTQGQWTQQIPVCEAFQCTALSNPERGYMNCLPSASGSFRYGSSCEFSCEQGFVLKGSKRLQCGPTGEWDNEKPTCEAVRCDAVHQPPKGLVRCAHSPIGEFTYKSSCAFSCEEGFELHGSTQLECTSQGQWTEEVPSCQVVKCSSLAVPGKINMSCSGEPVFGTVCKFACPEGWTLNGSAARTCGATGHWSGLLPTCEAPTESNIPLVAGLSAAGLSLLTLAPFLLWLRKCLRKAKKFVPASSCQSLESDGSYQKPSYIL
Retinoic acid receptor RXR-alpha (Homo sapiens), sequence (P19793 whole entry, looked up, the tested form may be a part): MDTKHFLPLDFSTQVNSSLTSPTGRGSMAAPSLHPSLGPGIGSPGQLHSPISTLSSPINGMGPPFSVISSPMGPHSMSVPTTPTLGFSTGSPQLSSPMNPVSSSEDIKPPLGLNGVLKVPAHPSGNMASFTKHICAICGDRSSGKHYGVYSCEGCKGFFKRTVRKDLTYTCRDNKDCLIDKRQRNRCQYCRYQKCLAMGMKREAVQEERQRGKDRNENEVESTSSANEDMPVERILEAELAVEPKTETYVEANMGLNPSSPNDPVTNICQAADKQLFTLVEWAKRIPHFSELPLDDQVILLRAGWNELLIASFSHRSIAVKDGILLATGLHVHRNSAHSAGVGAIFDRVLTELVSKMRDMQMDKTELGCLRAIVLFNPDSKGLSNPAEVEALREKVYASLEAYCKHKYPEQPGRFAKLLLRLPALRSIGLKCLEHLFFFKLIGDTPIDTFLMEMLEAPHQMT
human Thyroid Receptor alpha (THRa1), THRA (gene 7067), sequence (P10827 whole entry, looked up, the tested form may be a part): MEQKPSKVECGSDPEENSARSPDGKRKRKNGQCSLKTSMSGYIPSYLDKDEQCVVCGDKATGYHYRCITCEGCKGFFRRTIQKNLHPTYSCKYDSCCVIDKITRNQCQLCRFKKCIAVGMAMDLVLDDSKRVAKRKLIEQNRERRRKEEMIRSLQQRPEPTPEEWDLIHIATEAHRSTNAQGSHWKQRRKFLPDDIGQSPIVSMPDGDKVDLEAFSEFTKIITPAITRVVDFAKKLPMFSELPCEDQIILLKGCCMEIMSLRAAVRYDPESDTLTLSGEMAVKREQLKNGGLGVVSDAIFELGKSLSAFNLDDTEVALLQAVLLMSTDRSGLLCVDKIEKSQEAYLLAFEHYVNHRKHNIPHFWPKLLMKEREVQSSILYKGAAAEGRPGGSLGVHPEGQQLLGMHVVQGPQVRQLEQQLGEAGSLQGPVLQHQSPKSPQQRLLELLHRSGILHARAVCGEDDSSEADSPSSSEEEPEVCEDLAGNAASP

For the compound `C=C1C[C@]23C[C@@]1(O)CC[C@H]2[C@@]12C=C[C@H](O)[C@@](C)(C(=O)O1)[C@H]2[C@@H]3C(=O)O`, the compound was called inactive in experiment [1], in [2], in experiment [3] and in experiment [4].
As to `CC(C)(C)C1=CC(=O)C(C(C)(C)C)=CC1=O`, the outcome in experiment [1], in experiment [3] and in experiment [4] was inactive. In addition, in experiment [2], the AC50 was 13.7 µM (active).
Turning to `C=CC(C)(O)CCC=C(C)C` (stereo not drawn), the compound was classed as inactive in experiment [1], in experiment [2], in experiment [5], in experiment [6], in [7] and in [8]. The result in experiment [9], in experiment [10], in experiment [11], in experiment [4], in [12] and in [13] was inactive. In addition, the outcome in experiment [14], in [15], in [16], in experiment [17], in experiment [18] and in [19] was inactive.
As for `CCCCCCCCCC(C)C=O` (stereo not drawn), the compound was classed as inactive in experiment [1], in [2] and in experiment [4].
For `Nc1ccc2cc(S(=O)(=O)O)cc(O)c2c1N=Nc1ccccc1C(F)(F)F`, the values for the AC50 in [1] and in experiment [2] were 78 µM (active) and 14.8 µM (active), respectively. The outcome in [3] and in [4] was inactive.
Turning to `ON=C1CCCCC1`, the result in [1], in experiment [2] and in experiment [4] was inactive.
On to `CC1(C)C2=CCCC(C)(C)[C@]23CC[C@H]1C3`, for which the call in [1], in experiment [2], in experiment [6], in experiment [8], in experiment [11] and in experiment [13] was inactive. For the same compound, the outcome in experiment [15], in experiment [16], in experiment [17], in experiment [18] and in experiment [19] was inactive. Further, the AC50 in experiment [5] is 32.8 µM (active); in experiment [7], 30.4 µM (active); in experiment [9] it was 29.1 µM (active); in experiment [10], 20 µM (active); in [12], 30.4 µM (active); in experiment [20], 37.4 µM (active). Also, in [14], the AC50 is 20 µM (active).
On to `BrCc1cccc(Oc2ccccc2)c1`, for which the call in experiment [1], in experiment [3] and in experiment [4] was inactive. Besides, the AC50 in experiment [2] is 66.9 µM (active).
